Pf growth 48h = inhibits P. falciparum growth in the first generation, 48 h | Potency, µM (series often up to 28.7 µM), for the others: at the highest dose activity change, negative = inhibition, usual class: inhibitors | 5.9% of 310,000 active | P. falciparum luciferase growth in erythrocytes, 48 h | AID 504832; note: potency is the fitted concentration of half-maximal effect; % is set by controls: 0 for no effect and ±100 for the full control effect
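Growth was read as firefly luciferase luminescence after a 48 h, 37 C, 5% CO2 exposure of compounds to reporter-bearing P. falciparum cultures (0.1% parasitemia, 2% hematocrit final) in Albumax-supplemented RPMI 1640.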
Pf growth 96h = P. falciparum growth inhibition at 96 hours | P. falciparum luciferase reporter growth, 96 h | Potency, µM (highest dose often 28.7 µM), for inactives: at the highest dose activity change, negative = inhibition, most hits filed as inhibitors | 6.9% of 320,000 active; note: potency is the fitted concentration of half-maximal effect; % is set by controls: 0 for no effect and ±100 for the full control effect
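P. falciparum expressing integrated firefly luciferase grown in erythrocytes (2% hematocrit, 0.05% parasitemia final) with compounds for 96 hours at 37 C, 5% CO2. Growth inhibition read as loss of luminescence after adding luciferase detection reagent.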
Cycloheximide cs = counter-screen for Shiga toxin inhibitors: cycloheximide protein synthesis inhibition | max response, % | AID 2314 | cell reporter, cycloheximide protein synthesis inhibition counterscreen | 12% of 300,000 active; in the data active = max response mostly above about 13%, no sharp cut-off; inactive = mostly below about 14%; note: read at 38.3 µM for the half of the compounds with a filed dose; 0% is about no effect
LmPK inh = LmPK (Leishmania mexicana) enzyme inhibition. Q27686. purified LmPK, Kinase-Glo ATP luminescence, 1 h. Potency, µM (series often up to 57.5 µM), for inactives: top-dose activity change, negative = inhibition, usual class: inhibitors. 0.37% of 290,000 active. AID 1721; note: potency is the fitted concentration of half-maximal effect; % is set by controls: 0 for no effect and ±100 for the full control effect
Target sequence (Q27686 whole entry, looked up): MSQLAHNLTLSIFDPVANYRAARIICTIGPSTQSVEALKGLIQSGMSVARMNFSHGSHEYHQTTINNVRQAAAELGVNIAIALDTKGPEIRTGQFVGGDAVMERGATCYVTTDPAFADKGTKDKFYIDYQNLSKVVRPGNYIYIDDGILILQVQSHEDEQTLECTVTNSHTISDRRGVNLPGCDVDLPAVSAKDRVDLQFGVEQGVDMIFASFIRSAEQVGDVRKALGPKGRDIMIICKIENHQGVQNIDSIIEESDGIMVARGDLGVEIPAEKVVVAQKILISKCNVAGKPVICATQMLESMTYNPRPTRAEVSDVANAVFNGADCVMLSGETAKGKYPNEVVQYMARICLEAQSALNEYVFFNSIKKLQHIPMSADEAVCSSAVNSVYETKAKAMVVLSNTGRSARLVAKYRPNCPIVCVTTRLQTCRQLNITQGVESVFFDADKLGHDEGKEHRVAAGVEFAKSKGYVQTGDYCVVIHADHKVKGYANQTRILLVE
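qHTS format; LmPK 0.1 nM; substrates PEP 0.5 mM and ADP 0.1 mM. One-hour room-temperature incubation, then coupled luciferase luminescence; 0.5 nM enzyme wells mark activation.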
Shiga toxin inh = blocks Shiga toxin action in Vero cells; AID 2315; Vero cells, Shiga toxin protein synthesis inhibition reporter; inhibition, % at 38.7 µM; 9.2% of 290,000 active; in the data active = inhibition mostly above about 28%, no sharp cut-off; inactive = mostly below about 43%; note: 0% is about no effect
An asterisk follows results filed as active; ? = inconclusive; · = no result given; + = active, no number. A selection: hits, their analogues and other compounds. The true share with any hit is near 22%. Unless noted, calls come from the whole dose curve; as a rule, active = well fitted inhibition curve with a large enough effect; inconclusive = small, poorly fitted or top-dose-only effect, or another doubt; inactive = no such curve, though single readings can be large or run the other way.

SMILES	Pf growth 48h	Pf growth 96h	Cycloheximide cs	LmPK inh	Shiga toxin inh
O=C(O)c1cccc(Nc2nc(C(F)(F)F)nc3ccccc23)c1	59%	23%	11	6%	20
O=C(Oc1c(CN2CCOCC2)cc(Cl)c2cccnc12)c1ccc(F)cc1	4.7µM*	7%	30*	-1%	38
O=C(Nc1ccc(Cl)cc1)Nc1nnc(CSCc2ccccc2Cl)s1	?	?	-10	1%	-11
Cc1ccccc1CN1[C@@H]2c3ccccc3C[C@@H]2OCCS1(=O)=O	-6%	46%	0	-4%	-6
Cc1nn(Cc2ccccc2)c2c1C(c1ccncc1)C(C#N)=C(N)O2 (centres undefined)	-17%	?	-1	1%	19
COc1ccc(NC(=O)c2ccc3c(c2)OCO3)cc1Cl	-17%	10%	66*	-20%	76*
Cc1ccc(-n2c(SCC(=O)Nc3cccc(S(N)(=O)=O)c3)nc3ccccc32)cc1	-13%	-16%	-2	4%	-12
COCCNC(=O)C(=O)Nc1ccc2c(c1)N(S(=O)(=O)c1cccs1)CCC2	-11%	?	·	·	·
Cc1cc(C)cc(-n2c(C)cc(C(=S)N3CCOCC3)c2C)c1	12µM*	42%	2	2%	9
CC(=O)N1CCN(Cc2nc3ccc(Cl)cc3n2CCO)CC1	26%	0%	-2	-1%	-4
CCCCNC(=O)CCC(=O)Nc1ccc2nc(N3CCC(C)CC3)cc(C)c2c1	-5%	?	30*	4%	55*
O=C(COC(=O)C1CC1)Nc1ccc(Cl)cn1	23%	17%	·	·	·
C=CCOC(=O)C1=C(C)NC(SCC(=O)Nc2nccs2)=C(C#N)C1c1cccs1 (centres undefined)	4.7µM*	4.1µM*	1	-1%	-14
CCOc1ccccc1/C=C(\C#N)C1=CCCC1	7%	10%	-3	9%	-8
COc1ccc(S(=O)(=O)NN(C)C)cc1N(C)S(=O)(=O)c1ccc(Cl)cc1	12%	0%	1	-1%	-1
O=C(Nc1ccc(N2CCOCC2)cc1)C1CC(O)CN1S(=O)(=O)c1ccc(Cl)cc1 (centres undefined)	8%	-29%	18	-6%	30
Cc1cc(Oc2cc(NN3CCCCC3)c([N+](=O)[O-])cc2[N+](=O)[O-])c(C(=O)c2ccccc2)cc1Cl	?	8.3µM*	-3	-2%	10
CCc1noc2c1/C(=N\O)CC(c1ccccc1)C2 (centres undefined)	8.3µM*	85%	18	4%	32
Cc1nc(Nc2nc3ccccc3o2)nc2c1CCC2	-11%	76%	30*	16µM*	49
c1ccc(-c2nnc(CN3CCN(c4ccccc4)CC3)o2)cc1	-4%	-25%	16	5%	-2
CC(/C=C/c1ccc2c(c1)OCO2)=N\NC(=O)c1cccc([N+](=O)[O-])c1	·	?	20*	-1%	35
Clc1cnc(N/N=C/c2ccco2)c(Cl)c1	282%	96%	57*	-14%	94*
Cc1c(-c2cccs2)[n+](=O)c2c(n1[O-])CCCCC2	-3%	10µM*	-5	-3%	-11
Cc1ccc2nc(-c3ccc(NC(=O)Cc4cccs4)cc3)[nH]c2c1	?	4.1µM*	30*	-6%	75
CC(C)C(C)(C#N)NC(=O)CSc1nnc(-c2ccncc2)n1Cc1ccccc1 (centres undefined)	?	3.7µM*	-1	-4%	34
SMILES	Pf growth 48h	Pf growth 96h	Cycloheximide cs	LmPK inh	Shiga toxin inh
COc1ccc(-c2csc3ncnc(N4CCN(c5cccc(Cl)c5)CC4)c23)cc1	?	7.4µM*	-1	-3%	-8
O=C1CN(c2nc(-c3cccnc3)nc3sc4c(c23)CCCC4)CCN1	?	?	7	11%	4
CNC(=S)Nc1cc(C(=O)N2CCCC2)ccc1N1CCCC1	22%	5.2µM*	7	3%	26
C[C@@H]1CN(C(=O)c2nc3ccc(Cl)cn3c2CN(C)CCc2cnn(C)c2)C[C@H](C)O1	-3%	44%	2	2%	-1
CC1S/C(=N/N=C/c2cccc([N+](=O)[O-])c2)NC1=O (centres undefined)	-15%	-10%	-3	2%	-3
CCCOc1ccc(NC(=O)C2CC(=O)N(C)C(=Nc3cccc(OC)c3)S2)cc1 (centres undefined)	?	?	0	5%	-12
CCS(=O)(=O)c1ccc2oc(Nc3ccc(OC)cc3)nc2c1	65%	69%	22	9%	38
O=C(/C=C\N1CCOCC1)c1ccc(Br)cc1	32%	?	27*	0%	34*
CCOC(=O)c1ccc(NC(=O)NNS(=O)(=O)c2cc(OC)ccc2OC)cc1	41%	5.2µM*	0	3%	-1
COC(=O)c1c(-c2cccnc2)csc1NC(=O)c1ccc2c(c1)OCO2	132%	?	37*	6%	70*
CC1CCN(S(=O)(=O)c2ccc3c(c2)c(=O)c(C(=O)NCc2cccs2)cn3C)CC1	11%	-15%	-4	-1%	-17
COc1cccc(OCC(=O)N2CCN(C)CC2)c1	41%	-12%	35*	4%	53*
CCOc1ccc(NC(=O)C2C3CCC4C(CCC32)C4(Cl)Cl)cc1 (centres undefined)	7%	?	-2	0%	19
CCCCNC(=O)CC(=O)Nc1ccccc1C(=O)O	35%	94%	-3	-3%	-4
O=C(CCOc1ccccc1)N1CCN(c2ccc(O)cc2)CC1	-15%	?	47*	-15%	63*
CC(C)c1onc(C(=O)Nc2cccc(Cl)c2)c1[N+](=O)[O-]	?	-1%	25*	2%	35
CCSc1nnc(NC(=O)CN2C(=O)NC3(CCCC3)C2=O)s1	6%	19%	·	·	·
Nc1nc(Cl)nc2ncn(Cc3ccccc3)c12	0%	0%	-3	0%	-30
CCOc1ccc(CNS(=O)(=O)c2cc(-c3cc(C)no3)ccc2OC)cc1OC	-5%	32%	12	3%	-2
COc1ccc(C2CC(=O)Oc3c(C(CCN4CCN(c5ccccc5)CC4)c4ccc(N(C)C)cc4)c(OC)cc(OC)c32)cc1 (centres undefined)	9.3µM*	10µM*	0	3%	-1
CN(c1ccccc1)S(=O)(=O)c1cccc(NC(=O)CCNC(=O)c2ccccc2)c1	9.3µM*	?	·	·	·
CN1c2ccsc2/C(=N/Nc2ccc(F)cc2)CS1(=O)=O	?	?	27*	0%	54
CC(=O)N1CCN(c2ccc(NC(=O)c3ccccc3Br)cc2Cl)CC1	5%	?	1	-2%	5
Cc1ccc(C(=O)OC(C)C(=O)N(C)C2CCCCC2)cc1S(=O)(=O)N1CCCCC1 (centres undefined)	12µM*	?	·	·	·
COc1ccc(C(=O)NCCCN(C)CCCNC(=O)c2ccc(OC)cc2)cc1	-3%	?	-2	1%	·
CCN(CC)S(=O)(=O)c1ccc(C)c(NC(=O)/C=C/c2cccs2)c1	-17%	-19%	-2	0%	-6
CSc1c(CC(=O)Nc2ccc(F)cc2)n(Cc2ccccc2)c2ccccc12	7.4µM*	13µM*	-5	0%	-7
OCC1(Cc2ccccc2F)CCCN(CC2CCCCC2)C1 (centres undefined)	-3%	?	-2	-4%	·
